High-throughput results as filed in PubChem.
Anthrax LF prot: blocks Bacillus anthracis lethal factor protease; multiplex microsphere protease cleavage assay, LF; 0.12% of 360,000 active; P15917; inhibition, % at 10 µM; also: plate controls were buffer without enzyme for full effect and enzyme alone for no effect
BoNT A protease: BoNT A light chain protease inhibition; 0.17% of 360,000 active; multiplex microsphere protease substrate cleavage, flow cytometry; inhibition, % at 10 µM; also: plate controls were buffer without enzyme for full effect and enzyme alone for no effect
Bead autofluor: counter-screen for toxin protease inhibitors: compound fluorescence; compound autofluorescence counterscreen, microsphere flow cytometry; active compounds read high; fluorescence intensity (no concentration beside the values); 3.1% of 360,000 active; in the data active = fluorescence intensity above about 16000; inconclusive = no clear call, values can overlap the other calls
BoNT F protease: blocks Botulinum neurotoxin F light chain protease; Multiplex microsphere protease cleavage assay, flow cytometry; inhibition, % at 10 µM; 0.22% of 360,000 active; AID 588497; in the data active = inhibition above about 35%, passing the limit was not always enough; inconclusive = no clear call, values can overlap the other calls; also: plate controls were buffer without enzyme for full effect and enzyme alone for no effect
BH1578 lux ind: inducers of Vibrio cholerae quorum light production without autoinducers. V. cholerae BH1578 lux reporter, luminescence, 6 h. activation, % at 18.7 µM. 0.16% of 350,000 active. AID 588436; in the data active = activation mostly above about 9.7%, no sharp cut-off; inconclusive = no clear call, values can overlap the other calls; inactive = mostly below about 3.7%
MazF activator: MazEF (E. coli) toxin RNase activation | activation, % at 20 µM | 0.32% of 350,000 active | AID 504720 | P0AE70 | FAM/BHQ RNA-DNA oligo cleavage fluorescence, 5 h; in the data active = activation above about 50%
* hit, by the source's call; i = inactive; ? = inconclusive; . = no result shown. A selection: hits, their analogues and other compounds. The true share with any hit is near 3.9%. Rule as the data show it, unless noted: active = inhibition above about 30%; inconclusive = no clear call, values can overlap the other calls; inactive = below that.

SMILES	Anthrax LF prot	BoNT A protease	Bead autofluor	BoNT F protease	BH1578 lux ind	MazF activator
Cc1sc2ncn(CC(=O)NCC(=O)N(C)C3CCCCC3)c(=O)c2c1C	-3	2	22154*	2	-3	5
O=C(COc1ccc2ccccc2c1)N1CCN(C(=O)c2ccco2)CC1	2	1	1905	1	0	2
COc1cccc(-n2cnc3sc(C)cc3c2=O)c1	-4	-1	4547	-5	0	3
CN(CC(=O)O/N=C(\N)c1ccc([N+](=O)[O-])cc1)S(=O)(=O)c1ccccc1	-2	0	11355	-13	-3	-7
OC(c1ccc(-c2ccccc2)cc1)c1ncc(-c2ccccc2F)[nH]1 (stereo not given)	-2	0	4011	-5	i	.
CCCCN1CC(=O)N2[C@H]3c4cc(C)ccc4OC[C@@H]3[C@H](c3ccccc3)[C@]2(C)C1=O	-7	-1	3521	-3	-1	87*
Cc1ccccc1C(O)c1ccccn1 (stereo not given)	-1	-1	24308*	-2	0	5
CCc1ccccc1NC(=O)C1CCCC1	-3	1	3684	?	1	-2
CCCn1c(SCc2nc(-c3cccs3)no2)nnc1-c1ccncc1	0	-3	21415*	-5	i	1
Cn1c2c(c(=O)n(C)c1=O)CN(CCCN1CCOCC1)CN2	-1	1	16352*	0	i	0
O=C(CSc1nc2ccccc2c(=O)n1CC1CCCO1)NCC1CCCO1 (stereo not given)	-8	?	17453*	8	i	3
CNC(=O)C1(c2ccccc2)CCCCC1	0	0	3358	5	i	5
Nc1ccc(-c2c3ccccc3nc3ccccc23)cc1	-4	1	3969	?	i	0
CC(C)(C)c1cc(CCC(=O)Nc2ccncc2)cc(C(C)(C)C)c1O	-5	-2	5684	-8	1	2
CCNc1nc(Oc2ccc(C(=O)OC)cc2)nc(SC)n1	-13	0	22097*	-1	i	0
CC1=C(C(=O)N(C(C)C)C(C)C)CC(CC(=O)NCc2cccc3ccccc23)C(=O)N1Cc1ccc(C(C)(C)C)cc1 (stereo not given)	0	0	4911	1	.	.
CCOC(=O)CC1=C(C(=O)OCC)C2(C(=O)Nc3ccccc32)C(C#N)=C(N)O1 (stereo not given)	-1	-1	4337	1	i	-2
C=CCOn1c(=O)c(-c2cccs2)[n+]([O-])c2ccccc21	3	4	21222*	2	i	0
CCN1C(=O)/C(=C/C=C2/Sc3ccc4ccccc4c3N2CCO)SC1=S	52*	63*	6919	36*	0	9
O=C(Nc1ccccc1)C1CC(=O)N(Cc2ccccc2)C1 (stereo not given)	-4	1	5762	-5	0	8
O=C(O)C1CCCCC1C(=O)Nc1cccc2ccccc12 (stereo not given)	-6	6	20285*	6	i	-2
COc1ccc(-c2nc3ccccc3c(=O)n2-c2cccnc2)cc1	0	?	22591*	-2	2	-2
Cc1ccc(N2CC(C(=O)OCC(=O)C(C)(C)C)CC2=O)cc1 (stereo not given)	-4	0	23049*	-2	i	9
Cc1cc(C)c(NC(=O)C2CCCO2)c(C)c1 (stereo not given)	-3	1	5591	8	-1	0
O=C1N[C@@H](Cc2ccccc2)C(=O)N1CCN1CCOCC1	-2	?	22937*	2	-1	11
SMILES	Anthrax LF prot	BoNT A protease	Bead autofluor	BoNT F protease	BH1578 lux ind	MazF activator
CC(C)OC(=O)c1cccnc1SCC(=O)N(C)c1ccccc1	3	-1	8409	4	i	-4
Cc1ccnc(NC(=O)c2cccc(S(=O)(=O)N3CCCc4ccccc43)c2)c1	0	4	?	9	i	0
CC1(C)Oc2ccc(C(=O)NC3CCCC3)cc2N(CC(=O)NC2CCCCC2)C1=O	-4	-4	17996*	-9	i	8
CN(C)c1nc2n(c(=O)n1)C(C#N)CS2 (stereo not given)	2	0	16338*	-2	i	-5
COc1ccc(S(=O)(=O)N2CCOCC2)cc1NC(=O)CSc1nnc2c(n1)[nH]c1ccccc12	-2	0	4474	0	0	14
CC(=O)NC1C(c2nc3ccccc3s2)=C(c2ccccc2)C(=O)N1c1ccc(C)cc1 (stereo not given)	-10	0	4253	-8	0	11
Cc1ccc(-n2c(=O)c(C#N)cc3c(=O)n4ccccc4nc32)cc1	-1	1	2155	10	0	-14
COc1ccc(S(=O)(=O)N(C)CC(=O)NCCN2CCOCC2)cc1C	11	0	3476	10	i	5
O=C(c1cccs1)N(Cc1ccccn1)Cc1ccco1	-3	-1	24079*	-1	0	7
Cc1nc(C(F)(F)F)c(C(=O)NC(=O)Nc2ccccc2)s1	-1	-1	16731*	0	4	2
COc1ccc(-c2cc(C(F)(F)F)nc(S(=O)(=O)CCCC(=O)Nc3cccnc3Cl)n2)cc1OC	-2	0	3846	2	-1	-4
C=CCNc1nc(N(c2ccccc2)c2ccccc2)nc(-n2ccnc2)n1	0	-3	20613*	-6	11	-5
CC1(C)Cc2ccccc2-c2nnc(-c3ccccc3)n21	3	2	22143*	1	i	2
Cc1nc(SCC(=O)NCc2ccco2)c2c(=O)n(C)c(=O)n(CC(C)C)c2n1	-8	0	3205	0	0	.
Cc1ccc(Cn2c(CN3CC(C)OC(C)C3)nc3c2c(=O)[nH]c(=O)n3C)cc1 (stereo not given)	-3	0	20485*	0	0	1
CC(C)OC(=O)c1cc2ccccc2[nH]1	3	-5	21156*	-4	-14	3
CCCn1c(NC(=O)c2cccc(S(=O)(=O)N3CCCC3)c2)nc2ccccc21	-3	-1	16663*	-5	i	7
Nc1ncnc2c1ncn2[C@@H]1O[C@H](COP(=O)(O)O)[C@@H](O)[C@H]1O	-3	0	5509	2	-3	6
CCCCNC(=O)c1cc2c(=O)n3cccc(C)c3nc2n(Cc2ccncc2)c1=N	0	-4	24016*	-4	0	29
CC1CC(C)CN(C(=O)Cn2c(=O)n(CCCCC(=O)NCc3ccco3)c(=O)c3ccccc32)C1 (stereo not given)	-2	0	2530	-9	i	-5
O=C(O)c1ccc(NC(=O)c2ccccc2NC(=O)c2ccccc2Cl)cc1	3	-2	4466	?	-1	11
CCOCCNC(=O)c1ccccc1C(=O)NCCOCC	-1	-4	17947*	-5	i	-9
COc1ccc(C(=O)OCCN=C2NS(=O)(=O)c3ccccc32)cc1OC	2	7	21489*	7	i	-2
O=C(Nc1ccc(C2CCCCC2)cc1)C1CCCN(c2ncccn2)C1 (stereo not given)	-1	?	22140*	6	i	-14
CCCCP(=O)(O)c1ccccc1	?	?	?	0	0	3
